What all share (test): yeast three-hybrid, YBZ-1, SC-Leu-His + 0.5 mM 3-AT, 4 days
Holding throughout (conditions): tags: N-Gal4 AD-HA kept; label: inside an RPR1-promoter hybrid RNA with tandem MS2 sites; ssRNA

One assay concerns the target PUM1 PUF domain R2-KRG (Homo sapiens, UniProt Q14671 828-1176, N899K;Y900R;Q903G). An outline of the steps:
(§1)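 Repeat regions from input (SC-Leu) and selection (SC-Leu-His + 0.5 mM 3-AT) plates were PCR-amplified and Illumina-sequenced after four days of growth. The cells were strain YBZ-1 with a LexA–MS2 coat fusion and a HIS3 reporter, co-expressing Pumilio-1 PUF domain libraries and matching RNA elements from a centromeric plasmid. The interaction score is the log change in variant frequency from input to selection, taken in log2 with a pseudocount of 1 for absent variants.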

The next assay addresses PUM1 PUF domain R7-KYN (Homo sapiens, UniProt Q14671 828-1176, S1079K;N1080Y;E1083N). An outline of the steps:
as §1

The next assay concerns the target PUM1 PUF domain R3-IRT (Homo sapiens, UniProt Q14671 828-1176, C935I;Q939T). The method in brief:
as §1

For the next assay, the target named is T1, PUM1 PUF domain R6-IYL (Homo sapiens, UniProt Q14671 828-1176, N1043I;Q1047L).
T1 sequence: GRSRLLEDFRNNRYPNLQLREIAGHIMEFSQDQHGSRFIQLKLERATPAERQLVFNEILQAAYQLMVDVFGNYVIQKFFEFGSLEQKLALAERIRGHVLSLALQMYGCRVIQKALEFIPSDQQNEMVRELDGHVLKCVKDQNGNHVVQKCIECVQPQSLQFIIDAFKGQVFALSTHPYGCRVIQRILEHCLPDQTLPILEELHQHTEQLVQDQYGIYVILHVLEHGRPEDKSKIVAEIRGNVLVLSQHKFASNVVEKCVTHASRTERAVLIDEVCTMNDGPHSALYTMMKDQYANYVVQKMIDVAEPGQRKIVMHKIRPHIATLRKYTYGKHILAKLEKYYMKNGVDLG
The method in brief:
as §1

The target of a further assay is PUM1 PUF domain R4-DWR (Homo sapiens, UniProt Q14671 828-1176, N971D;H972W;Q975R). An outline of the steps:
as §1

A further assay concerns the target PUM1 PUF domain R7-LSS (Homo sapiens, UniProt Q14671 828-1176, S1079L;N1080S;E1083S). An outline of the steps: as §1
The next assay concerns the target PUM1 PUF domain R1-KGM (Homo sapiens, UniProt Q14671 828-1176, S863K;R864G;Q867M). The method in brief:
as §1

A further assay addresses PUM1 PUF domain R3-FCE (Homo sapiens, UniProt Q14671 828-1176, C935F;R936C;Q939E). An outline of the steps: as §1
A further assay concerns the target PUM1 PUF domain R5-LHP (Homo sapiens, UniProt Q14671 828-1176, C1007L;R1008H;Q1011P). The method in brief:
as §1

The source of these data is article PMC8384837, “Expanding the binding specificity for RNA recognition by a PUF domain”.

For the sequence “GGCUAGAACUAGUGGAUCCCCCGGCGCCCGGCGGCUCGAGCCCGGGUAAGUGUAAAGAGUCUGCAUGCCGCCGGGCGCCAUGCCUGCAGGUCGACUCUAGAAAACAUG”, in the assay with PUM1 PUF domain R2-KRG, the binding signal is 4.1 log2 enrichment (interaction score).
In the case of “GGCUAGAACUAGUGGAUCCCCCGGCGCCCGGCGGCUCGAGCCCGGGUAAGUCUAAAUAGUCUGCAUGCCGCCGGGCGCCAUGCCUGCAGGUCGACUCUAGAAAACAUG”, the binding signal with PUM1 PUF domain R7-KYN was 3.09 log2 enrichment (interaction score).
With “GGCUAGAACUAGUGGAUCCCCCGGCGCCCGGCGGCUCGAGCCCGGGUAAGUGUAAAUAGUCUGCAUGCCGCCGGGCGCCAUGCCUGCAGGUCGACUCUAGAAAACAUG”, the binding signal in the assay with PUM1 PUF domain R3-IRT was 4.08 log2 enrichment (interaction score); with PUM1 PUF domain R6-IYL it was 4.93 log2 enrichment (interaction score).
Regarding “GGCUAGAACUAGUGGAUCCCCCGGCGCCCGGCGGCUCGAGCCCGGGUAAGUGUACAUAGUCUGCAUGCCGCCGGGCGCCAUGCCUGCAGGUCGACUCUAGAAAACAUG”, in the assay with PUM1 PUF domain R4-DWR, the binding signal was 6.69 log2 enrichment (interaction score).
Regarding “GGCUAGAACUAGUGGAUCCCCCGGCGCCCGGCGGCUCGAGCCCGGGUAAGUGUAUAUAGUCUGCAUGCCGCCGGGCGCCAUGCCUGCAGGUCGACUCUAGAAAACAUG”, the binding signal in the assay with PUM1 PUF domain R4-DWR is 5.3 log2 enrichment (interaction score).
For the sequence “GGCUAGAACUAGUGGAUCCCCCGGCGCCCGGCGGCUCGAGCCCGGGUAAGUUUAAAUAGUCUGCAUGCCGCCGGGCGCCAUGCCUGCAGGUCGACUCUAGAAAACAUG”, the binding signal with PUM1 PUF domain R7-LSS is 2.47 log2 enrichment (interaction score).
In the case of “GGCUAGAACUAGUGGAUCCCCCGGCGCCCGGCGGCUCGAGCCCGGGUAAGUGUAAAUUGUCUGCAUGCCGCCGGGCGCCAUGCCUGCAGGUCGACUCUAGAAAACAUG”, the binding signal with PUM1 PUF domain R1-KGM was 0.32 log2 enrichment (interaction score).
For “GGCUAGAACUAGUGGAUCCCCCGGCGCCCGGCGGCUCGAGCCCGGGUAAGUGUAAAUCGUCUGCAUGCCGCCGGGCGCCAUGCCUGCAGGUCGACUCUAGAAAACAUG”, the binding signal with PUM1 PUF domain R1-KGM was 2.83 log2 enrichment (interaction score).
For “GGCUAGAACUAGUGGAUCCCCCGGCGCCCGGCGGCUCGAGCCCGGGUAAGUGUAAGUAGUCUGCAUGCCGCCGGGCGCCAUGCCUGCAGGUCGACUCUAGAAAACAUG”, the binding signal in the assay with PUM1 PUF domain R3-FCE is 3.54 log2 enrichment (interaction score).
As for “GGCUAGAACUAGUGGAUCCCCCGGCGCCCGGCGGCUCGAGCCCGGGUAAGUGUUAAUAGUCUGCAUGCCGCCGGGCGCCAUGCCUGCAGGUCGACUCUAGAAAACAUG”, in the assay with PUM1 PUF domain R5-LHP, the binding signal was 3.09 log2 enrichment (interaction score).
